Reference: PubChem BioAssay (NCATS)
Inconclusive results are not listed. Calls of active or inactive are those of the source. Calls follow the shape of the dose curve; as a rule, active = well fitted inhibition curve with a large enough effect; inconclusive = small, poorly fitted or top-dose-only effect; inactive = flat fitted curve, though single readings scatter.

Each compound was assayed on NIH3T3 (assay: qHTS assay to identify novel small-molecules to repurpose for Merkel cell carcinoma treatment (AID 1296009; also: nearly all actives have a fitted effect of over 60% in size)). Details: MCC and control cell lines, CellTiter-Glo viability, 72 h; at 44.8 µM (top of the series) unless noted.
Outline: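 After compound transfer in DMSO, plates were kept 72 hr at 37 degree celsius. Luminescent ATP signal from CellTiter-Glo served as viability measure, normalized against DMSO and no-cell controls.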
With `CC1(C)CC[C@]2(C(=O)O[C@@H]3O[C@H](CO)[C@@H](O)[C@H](O)[C@H]3O)CC[C@]3(C)C(=CCC4[C@@]5(C)CC[C@H](OC6OC(C(=O)O)C(OC7OC(CO)C(O)C(O)C7O)C(O)C6O)C(C)(C)C5CC[C@]43C)C2C1` (some centres undefined) the outcome was “inactive [at 9.27 µM]”. In the case of `COc1cccc(CN(C(=O)CC(C)(C)C)C2CC(C(=O)N3CCNCC3)N(Cc3ccc4c(c3)OCO4)C2)c1` (centres undefined), the outcome is reported as “inactive”. For `C/C=C(/C)C(=O)OC1CC(C)(C)CC2C3=CCC4C5(C)CCC(OC6OC(C)C(OC7OC(C(=O)O)C(O)C(OC8OC(CO)C(O)C(O)C8OC8OC(CO)C(O)C(O)C8O)C7O)C(O)C6O)C(C)(C)C5CCC4(C)C3(C)C(OC(=O)/C=C/C=C/C=C/CCC)C(OC(C)=O)C12CO` (centres undefined), the outcome was “inactive [at 9.27 µM]”. In the case of `Cc1ccc(-c2c(-c3nn(C)c4ncnc(N5CC[C@H](N6CCCCC6)C5)c34)cnn2C)cc1`, the outcome is reported as “inactive”. `O=C(/C=C/C=C/c1ccc2c(c1)OCO2)N1CCCCC1` was tested, and the outcome was “inactive”. For `O=C(O)c1cc(O[C@@H]2O[C@H](CO)[C@@H](O)[C@H](O)[C@H]2O)ccc1O`, the outcome was “inactive”. In the case of `Nc1nc(COC(=O)c2ccc([N+](=O)[O-])cc2)nc(Nc2ccccc2)n1`, the outcome is reported as “inactive”. `C[C@@H]1O[C@@H](O[C@H]2[C@H](O[C@H]3[C@H](O[C@H]4CC[C@@]5(C)C(CC[C@]6(C)C5CC=C5[C@@H]7CC(C)(C)C[C@@H](O)[C@]7(C)CC[C@]56C)[C@@]4(C)CO)O[C@H](C(=O)O)[C@@H](O)[C@@H]3O)O[C@H](CO)[C@H](O)[C@@H]2O)[C@H](O)[C@H](O)[C@H]1O` (some centres undefined) was tested, and the outcome was “inactive [at 9.27 µM]”. For `COc1cc(CO)ccc1O[C@@H]1O[C@H](CO)[C@@H](O)[C@H](O)[C@H]1O`, the outcome was “inactive”. In the case of `COC(=O)c1c(CC=C(C)C)c(OC2OC(CO)C(O)C(O)C2O)c2ccccc2c1OC1OC(CO)C(O)C(O)C1O` (centres undefined), the outcome is reported as “inactive [at 17.4 µM]”. In the case of `COc1ccc(C2(O)c3c(ccc4c3OC(C)(CCC=C(C)C)C=C4)NC(=O)C2OC)cc1` (centres undefined), the outcome is reported as “inactive [at 17.4 µM]”. For `Cc1ccc(C)c(NC(=O)CNS(=O)(=O)c2ccc3[nH]c(=O)oc3c2)c1`, the outcome was “inactive”. `CO[C@H]1c2cc(C(C)C)c(O)c(O)c2[C@@]23CCCC(C)(C)C2[C@@H]1OC3=O` (some centres undefined) was tested, and the outcome was “inactive”. `COc1cc(C(C)=O)ccc1O[C@@H]1O[C@H](CO[C@@H]2OC[C@@H](O)[C@H](O)[C@H]2O)[C@@H](O)[C@H](O)[C@H]1O` was tested, and the outcome was “inactive [at 17.4 µM]”. With `COC(=O)c1[nH]c(=O)c2ccccc2c1-c1ccc[nH]1` the outcome was “inactive”. For `CN[C@H](CNC(=O)N1CCC[C@@H]([C@@H](OCCNC(=O)OC)c2cccc(Cl)c2)C1)C[C@H]1CCCOC1`, the outcome was “inactive”. For `O=C(O)CCc1cc2ccoc2cc1O[C@@H]1O[C@H](CO)[C@@H](O)[C@H](O)[C@H]1O`, the outcome was “inactive”. With `CC(C)[C@@H](C(=O)O)N1Cc2c(cc(O)c3c2O[C@]2(C3)[C@H](C)CCC3C(C)(C)[C@H](O)[C@H](O)C[C@@]32C)C1=O` (some centres undefined) the outcome was “inactive [at 17.4 µM]”. `CCOC(=O)CSc1nc2c(sc3ccccc32)c(=O)n1CCCN1CCCC1` was tested, and the outcome was “inactive”. In the case of `CC1CCC2(C(=O)O)CCC3(C)C(=CCC4C5(C)CCC(O)C(C)(C(=O)O)C5CCC43C)C2C1(C)O` (centres undefined), the outcome is reported as “inactive [at 17.4 µM]”. For `Cc1ccccc1N1CCN(S(=O)(=O)C[C@]23CC[C@H](C[C@@H]2NC(=O)[C@@H](N)CCS(C)(=O)=O)C3(C)C)CC1`, the outcome was “inactive”. `C/C=C(\C)C(=O)OCC1OC(OCC2OC(OC3(CO)OC(CO)C(O)C3O)C(O)C(O)C2O)C(O)C(O)C1O` (centres undefined) was tested, and the outcome was “inactive [at 17.4 µM]”. With `COc1ccc(/C=C/C(=O)O[C@@H]2[C@@H](OC(C)=O)[C@@H](OC(C)=O)[C@H](O[C@H]3[C@@H]4C=CO[C@@H](O[C@@H]5O[C@H](CO)[C@@H](O)[C@H](O)[C@H]5O)[C@@H]4[C@@]4(CO)O[C@@H]34)O[C@H]2C)cc1` the outcome was “inactive [at 17.4 µM]”. For `CC1=C2C[C@@]3(C)[C@@H](CCC[C@@H]3C)C[C@@]2(O)OC1=O`, the outcome was “inactive”. For `COC(=O)/C=C/c1ccc(O[C@@H]2O[C@H](CO)[C@@H](O)[C@H](O)[C@H]2O)cc1`, the outcome was “inactive”. In the case of `FC(F)(F)Oc1ccc(-c2ccc3nnc(C(F)(F)F)n3c2)cc1`, the outcome is reported as “inactive”. For `C=C(C(=O)O)C1CC(OC(=O)CC(C)CC)C2(C)CCCC(=C)C2C1` (centres undefined), the outcome was “inactive”. In the case of `CC(C)(O)C1CC=C(C(=O)OC[C@H]2O[C@@H](OC(=O)C3=CCC(C(C)(C)O)CC3)[C@H](O)[C@@H](O)[C@@H]2O)CC1` (some centres undefined), the outcome is reported as “inactive [at 17.4 µM]”. With `N#Cc1ccc(C2CCCc3cncn32)cc1` (centres undefined) the outcome was “inactive [at 17.4 µM]”. `C[C@@H]1O[C@@H](O[C@@H]2[C@@H](O)[C@H](O[C@@H]3[C@@H](O)[C@@H](O)[C@H](O[C@H]4[C@H](OC(=O)[C@]56CCC(C)(C)C[C@H]5C5=CCC7[C@@]8(C)C[C@H](O)[C@H](O[C@@H]9O[C@H](C(=O)O)[C@@H](O)[C@H](O)[C@H]9O)[C@@](C)(CO)C8[C@H](O)C[C@@]7(C)[C@]5(C)C[C@H]6O)O[C@@H](CO)[C@@H]4O)O[C@H]3C)OC[C@H]2O)[C@H](O)[C@H](O)[C@H]1O` (some centres undefined) was tested, and the outcome was “inactive [at 9.27 µM]”. With `C=C1C2CCC3C(CCC4[C@@]3(C)CCC[C@@]4(C)C(=O)O)(C2)[C@@H]1OC(=O)/C(C)=C\C` (some centres undefined) the outcome was “inactive [at 17.4 µM]”. For `O=C(O)c1cccc(C(=O)CCC2OC(n3cnc4c(=O)[nH]cnc43)C(O)C2O)c1` (centres undefined), the outcome was “inactive [at 17.4 µM]”. `CC1(CO)CCCC2(C)C1C(OC(=O)c1ccccc1)CC1C(=O)OCC12O` (centres undefined) was tested, and the outcome was “inactive”. In the case of `CC1C2=CC(=O)OC2(O)CC2C1C(O)CC1C(C)(CO)CCCC21C` (centres undefined), the outcome is reported as “inactive”. In the case of `COc1cc2c(cc1OC)N1C(=O)C[C@@]34C=CC[N@+]5([O-])CC[C@H]2[C@H](CC3)[C@@]145`, the outcome is reported as “inactive”. `CCCN1CCC[C@@H](c2cccc(S(C)(=O)=O)c2)C1` was tested, and the outcome was “inactive”. For `CC1CCC2(C(=O)OC3OC(CO)C(O)C(O)C3O)CCC3(C)C(=CCC4C5(C)CCC(O)C(C)(CO)C5CCC43C)C2C1(C)O` (centres undefined), the outcome was “inactive [at 17.4 µM]”. In the case of `COc1ccc(Oc2c(Cl)cnn(C3c4ccccc4-c4ccccc43)c2=O)cc1`, the outcome is reported as “inactive”. With `Cc1nnc(-c2sc(NC(=O)[C@H](C(C)C)n3c(=O)[nH]c4ccccc4c3=O)nc2C)o1` the outcome was “inactive”.
